Assay results published in PubChem BioAssay AID1159580 (chemical genetic matrix, 2015).
Values joined by “and” are separate entries in the source; they are usually repeats but may differ in a detail not shown here. Identical values can stand only once. The campaign covered roughly 5,500 compounds. About 2,000 (36%) were called active. Inconclusive results (about 18%) are left out. No stated cut-off is given here; in the data, active means normalized growth mostly below about 0.91 (no sharp cut-off); inconclusive means no clear call, values can overlap the other calls; inactive means mostly above about 0.92. Some of the results follow.

Test: chemical genetic growth profiling, strain panel (AID 1159580);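 further: tested at 20 µM; growth read once vehicle control cultures reached saturation at 30 °C; 1 = growth at the plate median or of vehicle wells; lower values mean less growth of the strain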
Conditions: S. cerevisiae deletion strains, growth OD

Measured: normalized growth

COc1ccc(-c2cc(=O)c3cc(OC)ccc3o2)cc1
inactive: locus YAL013W, strain DEP1, active compounds read low 0.982 | locus YAL021C, strain ccr4, active compounds read low 0.964 | locus YAL026C, strain drs2, active compounds read low 0.922 | locus YBL061C, strain skt5, active compounds read low 0.937 | locus YBR021W, strain FUR4, active compounds read low 0.908 | locus YBR023C, strain chs3, active compounds read low 0.916 | locus YBR171W, strain sec66, active compounds read low 0.95 | locus YBR229C, strain ROT2, active compounds read low 0.999 | locus YBR231C, strain swc5, active compounds read low 0.939 | locus YBR279W, strain paf1, active compounds read low 0.944 | locus YCL016C, strain dcc1, active compounds read low 0.944 | locus YCL029C, strain bik1, active compounds read low 0.987 | locus YCL061C, strain MRC1, active compounds read low 0.96 | locus YCL069W, strain vba3, active compounds read low 0.945 | locus YCR088W, strain abp1, active compounds read low 0.94 | locus YDL005C, strain med2, active compounds read low 0.949 | locus YDL035C, strain GPR1, active compounds read low 0.977 | locus YDL040C, strain nat1, active compounds read low 0.95 | locus YDL074C, strain BRE1, active compounds read low 0.918 | locus YDL101C, strain DUN1, active compounds read low 0.983 | locus YDL134C, strain PPH21, active compounds read low 1.04 | locus YDL185W, strain tfp1, active compounds read low 0.946 | locus YDL192W, strain arf1, active compounds read low 0.978 | locus YDR001C, strain nth1, active compounds read low 0.942 | locus YDR069C, strain doa4, active compounds read low 0.948 | locus YDR101C, strain arx1, active compounds read low 0.946 | locus YDR137W, strain rgp1, active compounds read low 0.883 | locus YDR150W, strain NUM1, active compounds read low 0.983 | locus YDR159W, strain sac3, active compounds read low 0.925 | locus YDR162C, strain NBP2, active compounds read low 1.01 | locus YDR195W, strain ref2 1.04 | locus YDR297W, strain sur2, active compounds read low 0.955 | locus YDR318W, strain mcm21, active compounds read low 1.02 | locus YDR334W, strain swr1, active compounds read low 0.931 | locus YDR335W, strain msn5, active compounds read low 0.962 | locus YDR388W, active compounds read low 1 | locus YDR502C, strain sam2, active compounds read low 0.968 | locus YEL003W, strain gim4, active compounds read low 0.956 | locus YEL061C, strain CIN8 (second series), active compounds read low 0.93 | locus YEL061C, strain CIN8, active compounds read low 1.01 | locus YER015W, strain faa2, active compounds read low 0.969 | locus YER016W, strain bim1, active compounds read low 0.954 | locus YER110C, active compounds read low 0.974 | locus YER111C, strain swi4, active compounds read low 0.943 | locus YER155C, strain BEM2, active compounds read low 0.985 | locus YER167W, strain BCK2, active compounds read low 0.997 | locus YFR010W, strain ubp6, active compounds read low 0.906 | locus YGL078C, strain dbp3, active compounds read low 0.995 | locus YGL086W, strain mad1, active compounds read low 0.938 | locus YGL167C, strain pmr1, active compounds read low 0.924 | locus YGL173C, strain kem1, active compounds read low 0.947 | locus YGL227W, strain vid30, active compounds read low 0.947 | locus YGL240W, strain doc1, active compounds read low 0.892 | locus YGL248W, strain PDE1, active compounds read low 1.01 | locus YGR078C, strain PAC10, active compounds read low 0.988 | locus YGR135W, strain pre9, active compounds read low 1.01 | locus YGR229C, strain SMI1, active compounds read low 0.961 | locus YGR252W, strain gcn5, active compounds read low 1.04 | locus YHR013C, strain ard1, active compounds read low 0.972 | locus YHR027C, strain rpn1, active compounds read low 0.949 | locus YHR030C, strain SLT2, active compounds read low 0.998 and 0.956 | locus YHR079C, strain IRE1 (second series), active compounds read low 0.997 | locus YHR079C, strain IRE1, active compounds read low 0.928 | locus YHR094C, strain hxt1, active compounds read low 1.01 | locus YHR129C, strain ARP1, active compounds read low 0.985 | locus YHR200W, strain rpn10, active compounds read low 0.985 | locus YIL066C, strain RNR3, active compounds read low 0.999 | locus YIL073C, strain SPO22, active compounds read low 0.973 | locus YIL125W, strain kgd1, active compounds read low 0.99 | locus YIR030C, strain dcg1, active compounds read low 1.01 | locus YJL092W, strain hpr5, active compounds read low 0.948 | locus YJL095W, strain BCK1 (second series), active compounds read low 0.95 | locus YJL095W, strain BCK1, active compounds read low 0.96 and 0.964 | locus YJL115W, strain asf1, active compounds read low 0.936 | locus YJL129C, strain trk1, active compounds read low 0.937 | locus YJL134W, strain LCB3, active compounds read low 0.996 | locus YJL154C, strain vps35, active compounds read low 0.942 | locus YJL166W, strain qcr8, active compounds read low 0.913 | locus YJL168C, strain set2, active compounds read low 1 | locus YJL187C, strain SWE1 (second series), active compounds read low 0.972 | locus YJL187C, strain SWE1, active compounds read low 0.948 | locus YJR043C, strain POL32, active compounds read low 0.966 | locus YJR066W, strain TOR1, active compounds read low 0.893 | locus YKL009W, strain mrt4, active compounds read low 0.925 | locus YKL068W, active compounds read low 1 | locus YKL085W, strain MDH1 (second series), active compounds read low 0.997 | locus YKL085W, strain MDH1, active compounds read low 0.997 | locus YKL160W, strain elf1, active compounds read low 0.939 | locus YKL190W, strain CNB1, active compounds read low 1 | locus YKR001C, strain vps1, active compounds read low 0.93 | locus YKR026C, strain gcn3, active compounds read low 0.942 | locus YKR091W, strain srl3, active compounds read low 0.96 | locus YLL001W, strain dnm1, active compounds read low 0.931 | locus YLL041C, strain sdh2, active compounds read low 0.96 | locus YLR027C, strain aat2, active compounds read low 0.925 | locus YLR039C, strain RIC1, active compounds read low 1.01 | locus YLR058C, strain SHM2, active compounds read low 0.99 | locus YLR102C, strain apc9, active compounds read low 0.975 | locus YLR113W, strain HOG1, active compounds read low 0.981 | locus YLR221C, strain rsa3, active compounds read low 0.947 | locus YLR258W, strain gsy2, active compounds read low 0.934 | locus YLR262C, strain YPT6 (second series), active compounds read low 0.902 | locus YLR262C, strain YPT6, active compounds read low 1.06 | locus YLR268W, strain sec22, active compounds read low 0.965 | locus YLR330W, strain CHS5, active compounds read low 0.925 | locus YLR342W, strain FKS1 (second series), active compounds read low 0.975 | locus YLR342W, strain FKS1, active compounds read low 0.94 | locus YLR357W, strain rsc2, active compounds read low 0.88 | locus YLR370C, strain arc18, active compounds read low 0.941 | locus YLR371W, strain rom2, active compounds read low 0.965 | locus YLR384C, strain iki3, active compounds read low 0.944 | locus YLR418C, strain cdc73, active compounds read low 0.943 | locus YML016C, strain PPZ1, active compounds read low 0.991 | locus YML032C, strain rad52, active compounds read low 0.997 | locus YML120C, strain ndi1, active compounds read low 0.946 | locus YML124C, strain tub3, active compounds read low 1.01 | locus YMR058W, strain fet3, active compounds read low 0.928 | locus YMR078C, strain ctf18, active compounds read low 0.982 | locus YMR125W, strain sto1, active compounds read low 0.927 | locus YMR129W, active compounds read low 0.949 | locus YMR205C, strain PFK2, active compounds read low 0.898 | locus YMR223W, strain ubp8, active compounds read low 1.02 | locus YMR231W, strain pep5, active compounds read low 0.974 | locus YMR307W, strain GAS1, active compounds read low 1.06 | locus YNL067W, strain RPL9B, active compounds read low 0.99 | locus YNL183C, strain NPR1, active compounds read low 0.885 | locus YNL209W, strain ssb2, active compounds read low 0.956 | locus YNL233W, strain BNI4, active compounds read low 0.914 | locus YNL248C, strain rpa49, active compounds read low 0.95 | locus YNL250W, strain rad50, active compounds read low 0.957 | locus YNL271C, strain bni1, active compounds read low 1.02 | locus YNL298W, strain CLA4, active compounds read low 0.995 | locus YNL307C, strain MCK1, active compounds read low 0.987 | locus YNL322C, strain KRE1 (second series), active compounds read low 0.948 | locus YNL322C, strain KRE1, active compounds read low 1 | locus YNR049C, strain mso1, active compounds read low 0.937 | locus YNR052C, strain pop2, active compounds read low 1.02 | locus YOL012C, strain htz1 1.07 | locus YOL147C, strain pex11, active compounds read low 0.997 | locus YOR001W, strain rrp6, active compounds read low 0.95 | locus YOR061W, strain CKA2, active compounds read low 1.01 | locus YOR069W, strain VPS5, active compounds read low 0.99 | locus YOR070C, strain gyp1, active compounds read low 0.941 | locus YOR080W, strain dia2, active compounds read low 0.961 | locus YOR083W, strain WHI5, active compounds read low 0.954 | locus YOR106W, strain vam3, active compounds read low 0.905 | locus YOR136W, strain idh2, active compounds read low 0.988 | locus YOR144C, strain elg1, active compounds read low 0.997 | locus YOR184W, strain ser1, active compounds read low 0.979 | locus YOR231W, strain MKK1, active compounds read low 0.952 | locus YOR265W, strain rbl2, active compounds read low 0.949 | locus YOR316C, strain cot1, active compounds read low 0.996 | locus YPL051W, strain arl3, active compounds read low 0.945 | locus YPL055C, strain LGE1, active compounds read low 0.934 | locus YPL078C, strain atp4, active compounds read low 0.922 | locus YPL106C, strain sse1, active compounds read low 0.873 | locus YPL240C, strain hsp82, active compounds read low 0.972 | locus YPL241C, strain CIN2, active compounds read low 0.997 | locus YPL256C, strain CLN2, active compounds read low 0.962 | locus YPR119W, strain clb2, active compounds read low 1 | locus YPR141C, strain kar3, active compounds read low 1.02 | locus YPR163C, strain tif3, active compounds read low 1 | locus YPR167C, strain met16, active compounds read low 1.02 | strain wtn01, active compounds read low 0.944
active: locus YAL030W, strain snc1, active compounds read low 0.928 | locus YBR009C, strain hhf1, active compounds read low 0.902 | locus YCL011C, strain gbp2, active compounds read low 0.887 | locus YDR392W, strain spt3, active compounds read low 0.571 | locus YEL037C, strain rad23, active compounds read low 0.921 | locus YER155C, strain BEM2 (second series), active compounds read low 0.771 | locus YGL253W, strain hxk2, active compounds read low 0.894 | locus YHR142W, strain chs7, active compounds read low 0.84 | locus YJL164C, strain tpk1, active compounds read low 0.912 | locus YLL026W, active compounds read low 0.926 | locus YLR320W, strain mms22, active compounds read low 0.869 | locus YNL071W, strain lat1, active compounds read low 0.831 | locus YOR270C, strain vph1, active compounds read low 0.676 | locus YOR290C, strain snf2, active compounds read low 0.849
